Reference: PubChem BioAssay (NCATS)
Where “and” joins values, the source holds several entries; their conditions need not be identical. Equal entries are not always repeated. Records with an inconclusive call do not appear. Calls of active or inactive are those of the source. Unless noted, the call rests on the fitted dose curve; in most records, active means well fitted curve in the direction sought with a large enough effect; inconclusive means small, poorly fitted or top-dose-only effect, or another doubt; inactive means no such curve, though single readings can be large; an effect the other way counts as inactive or inconclusive.

How the values were obtained:
[1] = biological target: Flap endonuclease 1 (Homo sapiens) (UniProt P39748); test: qHTS Validation Assay for the Inhibitors of Human Flap endonuclease 1 (FEN1) (AID 488816); further: on the % scale 0 is the no-effect control and ±100 the full control effect
How it was run: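 FEN1, dispensed as a 10 nM reagent, was preincubated with pin-transferred compounds for 15 min at room temperature before substrate was added (50 nM final). Plates were read at 0 and 15 min, and a four-parameter Hill equation was fitted to the concentration-response data.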

[2] = biological target: M-phase phosphoprotein 8 (Homo sapiens) (UniProt Q99549); test: qHTS Validation Assay for Inhibitors for MPP8 Chromodomain Interactions with Methylated Histone Tails (AID 488949); further: nearly all actives have a fitted effect of over 55% in size; further: potency means the concentration at half of the fitted maximal effect
How it was run: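 50 nM MPP8 + 50 nM b-H3K9me3 peptide, PBS pH 7.4/0.01% Tween-20, 30 min RT; + cpd 30 min RT; + AlphaScreen donor/Ni-chelate acceptor beads 10 ug/mL final, 30 min dark; luminescence read.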

[3] = biological target: Methanococcus maripaludis chaperonin (MmCpn) (UniProt Q6LX38); test: High-Throughput Screening for Modulators of Cytosolic Chaperonin Activity: MmCpn Primary Screen (AID 488978);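 further: 50 nM MmCpn enzyme hydrolysing 30 µM ATP at 37 °C; 0% is about no effect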
How it was run: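 Steps: chaperonin 50 nM final; add compound, 5 min RT; start with ATP, 30 uM final; hold 10 min at 37C; add ADP Transcreener HTRF reagent, 5 min; read ex 320, em 590 and 665 nm.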

[4] = biological target: Transient receptor potential cation channel subfamily V member 1 (Homo sapiens) (UniProt Q8NER1); test: HTS Assay for Compounds that Act as Enhancers of the Vanilloid Receptor 1 (AID 488979); further: 0% is about no effect
How it was run: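 TRPV1-expressing cells loaded with Fluo-8 calcium dye; compounds added and calcium influx read kinetically for 3 min (agonist phase), then capsaicin at EC20 added and read 2 min more for enhancement. Fluorescence ex 480/em 520 nm.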

[5] = biological target: Thyrotropin receptor (Homo sapiens) (UniProt P16473); test: qHTS Assay for Antagonists of the Thyroid Stimulating Hormone Receptor (AID 488980); further: series mostly up to about 58 µM; 0% is about no effect
How it was run: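 Readout is cAMP by HTRF competition between cellular cAMP and cAMP-d2 for a cryptate-labelled antibody. Antagonism was assessed in TSHR-transfected HEK293 cells stimulated with 4 nM TSH (EC80, final) in the presence of RO 20-1724.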

[6] = biological target: D(1A) dopamine receptor (Homo sapiens) (UniProt P21728); test: HTS Assay for Allosteric Agonists of the Human D1 Dopamine Receptor: Primary Screen for Potentiators (AID 488982); further: 0% is about no effect
How it was run: (§1)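 Tetracycline-induced HEK293 T-REx cells force-coupled to calcium signalling were incubated overnight at 30 C and dye-loaded at room temperature. Calcium flux over 180 s after compound addition flagged agonists; a further 180 s read after EC20 dopamine flagged potentiators.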

[7] = Validation screen for small molecules that induce genotoxicity in human embryonic kidney (HEK293T) cells expressing luciferase-tagged ELG1 (AID 493106); further: potency means the concentration at half of the fitted maximal effect
How it was run: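 HEK293T cells expressing luciferase-tagged ELG1, 2,000 cells/well, exposed to compound 16 hr at 37 °C, 5% CO2. Luciferase read after ONE-Glo, 30 min at room temperature; increased signal indicates genetic stress.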

[8] = biological target: ATPase family AAA domain-containing protein 5 (Homo sapiens) (UniProt Q96QE3); test: Validation screen for small molecules that inhibit ELG1-dependent DNA repair in human embryonic kidney (HEK293T) cells expressing luciferase-tagged ELG1 (AID 493107); further: nearly all actives have a fitted effect of over 70% in size; further: potency means the concentration at half of the fitted maximal effect
How it was run: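 HEK293T cells expressing luciferase-tagged ELG1, 2,000 per well, treated with 5-fluorouridine plus compound for 16 h at 37 C. ONE-Glo luminescence after 30 min at room temperature reports ELG1 reporter level.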

[9] = biological target: Thyrotropin-releasing hormone receptor (Homo sapiens) (UniProt P34981); test: qHTS for Small Molecule Agonists and Allosteric Enhancers of Human TRH Receptor: Validation Screen for Agonists (AID 493127;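 active means calcium activation more than 3 SD above the typical response in the agonist read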; further: 0% is about no effect); conditions: TRH receptor agonist cell assay; at 2 µM; stronger effect = higher value
How it was run: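 TRHR cells loaded with fluo-8 calcium dye; FDSS kinetic fluorescence (Ex 480/Em 530) read at 1 s/cycle after 23 nL compound addition. Agonist-mode calcium response recorded before the 10 nM TRH (EC20) addition.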

[10] = Nrf2 qHTS screen for inhibitors: Validation (AID 493153; active means well fitted inhibition curve with a large enough effect in the main read-out, with a control signal flat, not every such curve was filed as active); conditions: Potency: luciferase luminescence; viability change: measured here: cytotoxicity max response
How it was run: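 A549 cells carrying ARE-firefly luciferase reporter, 5000 cells/well in 5% FBS OPTI-MEM, treated with compound over a concentration series for 18-24 h at 37 C. Luciferase luminescence gave Nrf2 activity; CellTiter-Fluor fluorescence gave viability.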

[11] = qHTS for Inhibitors of Cell Surface uPA Generation: Validation Assay (AID 493164); further: 0% is about no effect
How it was run: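 RAW 264.7 cells (4000/well) were plated overnight, then exposed for 18 h at 37 C, 5% CO2 to compounds in a 7-point 1:5 titration (2.45 nM–38.3 uM final). Intracellular ATP was read by ATP-Lite luminescence.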

[12] = biological target: Galactokinase (Homo sapiens) (UniProt P51570); test: qHTS Validation Assay for Inhibitors of Human Galactokinase (GALK) (AID 493189); further: 0% is about no effect
How it was run: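 5 nM GALK / 100 uM galactose / 35 uM ATP, 20 mM HEPES pH8.0, 5 mM MgCl2, 60 mM NaCl, 1 mM DTT, 0.01% BSA (final). RT 1 h; Kinase-Glo Plus luminescence.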

[13] = Validation screen for small molecules that induce DNA re-replication in SW480 colon adenocarcinoma cells (AID 504364); further: 0% is about no effect
How it was run: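 SW480 cells (250/well) exposed 48 h at 37 C, 5% CO2, then Hoechst-stained 40 min. Nuclear DNA content imaged by fluorescence scanning (405 nm excitation, 500-530 nm emission); re-replication scored as increased nuclei with elevated intensity.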

[14] = biological target: Chromobox protein homolog 1 (Homo sapiens) (UniProt P83916); test: qHTS Validation Assay for Inhibitors of HP1-beta Chromodomain Interactions with Methylated Histone Tails (AID 488953); further: nearly all actives have a fitted effect of over 50% in size; further: potency means the concentration at half of the fitted maximal effect
How it was run: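 HP1-beta (50 nM) preformed 30 min with biotinylated H3(1-18)K9me3 peptide (50 nM) in PBS pH 7.4, 0.01% Tween-20. Compounds added for 30 min at room temperature. Complex disruption read by AlphaScreen with streptavidin donor/nickel chelate acceptor beads (10 ug/mL each).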

[15] = biological target: D(1A) dopamine receptor (Homo sapiens) (UniProt P21728); test: HTS Assay for Allosteric Agonists of the Human D1 Dopamine Receptor: Primary Screen for Agonists (AID 488981); further: potency means the concentration at half of the fitted maximal effect; on activation: 0% is about no effect
How it was run: as §1

[16] = biological target: D(1A) dopamine receptor (Homo sapiens) (UniProt P21728); test: HTS Assay for Allosteric Agonists of the Human D1 Dopamine Receptor: Primary Screen for Antagonists (AID 488983);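 further: calcium flux response to an EC80 dopamine challenge measured with no-wash dye; nearly all actives have a fitted effect of over 65% in size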; further: potency means the concentration at half of the fitted maximal effect
How it was run: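 Tetracycline-induced HEK293 T-REx D1 line, force-coupled to calcium flux, read with no-wash calcium dye. Compound added after 10 s baseline, read 180 s for agonism, then EC80 dopamine added and read a further 180 s.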

[17] = biological target: ATP-dependent 6-phosphofructokinase (Trypanosoma brucei brucei) (UniProt O15648); test: qHTS Assay to Find Inhibitors of T. brucei phosphofructokinase: hit validation (AID 492961);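 further: luminescence reports ADP formed as PFK phosphorylates fructose-6-phosphate with ATP; series mostly up to about 51 µM; on the % scale 0 is the no-effect control and ±100 the full control effect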
How it was run: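 Reaction: 0.1 M triethanolamine pH 8.0, 5 mM MgCl2, F6P 0.5 mM, ATP 0.1 mM, PFK 1.25 nM, 45 min RT. Read-out: ADP-Glo luminescence. Analysis: concentration-response fits, classed by r2 and efficacy.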

[18] = biological target: Tyrosyl-DNA phosphodiesterase 1 (Homo sapiens) (UniProt Q9NUW8); test: Confirmation Assay for Inhibitors of Tyrosyl-DNA Phosphodiesterase (TDP1) (AID 489007); conditions: recombinant human TDP1 enzymatic activity, dose-response; further: potency means the concentration at half of the fitted maximal effect; nearly all actives have a fitted effect of over 40% in size
How it was run: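 Recombinant human Tdp1 (1 nM final), expressed in E. coli, preincubated 15 min with compound. Then 15 nM 5'-biotin/3'-phosphotyrosine-FITC DNA substrate added for 5 min at room temperature. AlphaScreen beads (10 ug/ml) added for 10 min; cleavage gives signal loss.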

Galactokinase (Homo sapiens), sequence (P51570 whole entry, looked up): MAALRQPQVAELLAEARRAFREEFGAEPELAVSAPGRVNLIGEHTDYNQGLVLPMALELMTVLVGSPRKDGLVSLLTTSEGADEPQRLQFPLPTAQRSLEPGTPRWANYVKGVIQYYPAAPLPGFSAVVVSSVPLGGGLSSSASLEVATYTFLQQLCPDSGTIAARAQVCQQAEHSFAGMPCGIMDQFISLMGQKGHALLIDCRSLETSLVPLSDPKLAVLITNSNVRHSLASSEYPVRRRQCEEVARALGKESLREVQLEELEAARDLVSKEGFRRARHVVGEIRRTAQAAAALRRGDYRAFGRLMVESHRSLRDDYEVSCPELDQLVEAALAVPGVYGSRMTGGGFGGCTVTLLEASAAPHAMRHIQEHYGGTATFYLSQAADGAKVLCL
D(1A) dopamine receptor (Homo sapiens), sequence (P21728 whole entry, looked up): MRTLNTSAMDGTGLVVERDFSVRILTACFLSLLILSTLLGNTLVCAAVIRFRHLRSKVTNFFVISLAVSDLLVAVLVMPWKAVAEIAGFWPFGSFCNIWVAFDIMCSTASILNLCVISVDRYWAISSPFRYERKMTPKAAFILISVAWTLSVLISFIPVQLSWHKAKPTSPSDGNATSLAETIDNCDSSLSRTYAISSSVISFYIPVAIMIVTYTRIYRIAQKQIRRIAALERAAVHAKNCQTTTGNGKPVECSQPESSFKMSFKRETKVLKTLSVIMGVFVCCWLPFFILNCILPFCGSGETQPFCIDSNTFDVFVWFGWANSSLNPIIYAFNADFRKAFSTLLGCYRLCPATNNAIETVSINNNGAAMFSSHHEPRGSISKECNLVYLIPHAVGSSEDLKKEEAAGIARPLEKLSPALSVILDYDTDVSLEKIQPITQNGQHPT
Methanococcus maripaludis chaperonin (MmCpn), sequence (Q6LX38 1-543): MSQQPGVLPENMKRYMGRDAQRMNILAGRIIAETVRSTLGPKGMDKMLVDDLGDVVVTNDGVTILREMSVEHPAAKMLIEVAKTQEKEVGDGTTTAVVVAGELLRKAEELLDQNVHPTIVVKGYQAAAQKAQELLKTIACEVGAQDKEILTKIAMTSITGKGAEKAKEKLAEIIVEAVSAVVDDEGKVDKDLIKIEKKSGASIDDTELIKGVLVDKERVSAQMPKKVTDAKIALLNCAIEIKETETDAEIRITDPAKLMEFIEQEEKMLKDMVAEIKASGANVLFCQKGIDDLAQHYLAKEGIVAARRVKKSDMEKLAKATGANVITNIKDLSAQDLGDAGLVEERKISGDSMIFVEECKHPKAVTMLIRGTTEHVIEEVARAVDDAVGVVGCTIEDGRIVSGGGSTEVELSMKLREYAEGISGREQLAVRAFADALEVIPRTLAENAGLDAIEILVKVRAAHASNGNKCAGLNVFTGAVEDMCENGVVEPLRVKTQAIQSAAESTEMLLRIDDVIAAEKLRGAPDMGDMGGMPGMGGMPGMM
Flap endonuclease 1 (Homo sapiens), sequence (P39748 whole entry, looked up): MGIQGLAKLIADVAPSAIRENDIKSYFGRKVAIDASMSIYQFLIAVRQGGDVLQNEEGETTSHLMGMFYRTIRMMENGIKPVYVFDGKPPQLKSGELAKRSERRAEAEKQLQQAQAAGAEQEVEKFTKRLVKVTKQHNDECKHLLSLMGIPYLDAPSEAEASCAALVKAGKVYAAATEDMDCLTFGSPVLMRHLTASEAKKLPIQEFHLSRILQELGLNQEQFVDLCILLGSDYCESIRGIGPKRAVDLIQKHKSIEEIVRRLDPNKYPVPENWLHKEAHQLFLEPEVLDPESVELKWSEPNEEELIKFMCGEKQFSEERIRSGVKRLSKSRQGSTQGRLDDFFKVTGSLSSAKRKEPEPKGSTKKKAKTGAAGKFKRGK
M-phase phosphoprotein 8 (Homo sapiens), sequence (Q99549 whole entry, looked up): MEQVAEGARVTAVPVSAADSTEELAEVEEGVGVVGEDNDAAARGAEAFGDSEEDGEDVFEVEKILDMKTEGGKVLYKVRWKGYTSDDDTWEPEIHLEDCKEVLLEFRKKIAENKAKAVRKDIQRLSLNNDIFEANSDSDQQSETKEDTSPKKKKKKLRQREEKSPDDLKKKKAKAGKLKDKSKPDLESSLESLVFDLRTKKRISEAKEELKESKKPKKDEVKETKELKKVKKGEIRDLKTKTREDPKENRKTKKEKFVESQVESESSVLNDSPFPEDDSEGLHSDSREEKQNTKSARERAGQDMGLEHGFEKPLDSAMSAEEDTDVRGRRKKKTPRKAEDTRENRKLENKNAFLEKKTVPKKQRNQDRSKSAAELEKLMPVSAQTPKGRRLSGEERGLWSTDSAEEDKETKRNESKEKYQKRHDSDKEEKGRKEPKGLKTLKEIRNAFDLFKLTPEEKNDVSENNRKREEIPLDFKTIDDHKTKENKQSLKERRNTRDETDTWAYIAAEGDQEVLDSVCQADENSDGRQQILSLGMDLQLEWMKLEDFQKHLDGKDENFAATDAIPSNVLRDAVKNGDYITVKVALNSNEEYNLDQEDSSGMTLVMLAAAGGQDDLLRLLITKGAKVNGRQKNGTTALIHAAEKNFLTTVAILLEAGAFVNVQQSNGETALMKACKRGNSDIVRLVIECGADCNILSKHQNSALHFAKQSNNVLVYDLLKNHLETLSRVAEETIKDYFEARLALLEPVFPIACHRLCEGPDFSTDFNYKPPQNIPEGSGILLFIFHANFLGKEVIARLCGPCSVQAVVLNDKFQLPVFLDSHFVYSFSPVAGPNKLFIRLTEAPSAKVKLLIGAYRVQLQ
Thyrotropin-releasing hormone receptor (Homo sapiens), sequence (P34981 whole entry, looked up): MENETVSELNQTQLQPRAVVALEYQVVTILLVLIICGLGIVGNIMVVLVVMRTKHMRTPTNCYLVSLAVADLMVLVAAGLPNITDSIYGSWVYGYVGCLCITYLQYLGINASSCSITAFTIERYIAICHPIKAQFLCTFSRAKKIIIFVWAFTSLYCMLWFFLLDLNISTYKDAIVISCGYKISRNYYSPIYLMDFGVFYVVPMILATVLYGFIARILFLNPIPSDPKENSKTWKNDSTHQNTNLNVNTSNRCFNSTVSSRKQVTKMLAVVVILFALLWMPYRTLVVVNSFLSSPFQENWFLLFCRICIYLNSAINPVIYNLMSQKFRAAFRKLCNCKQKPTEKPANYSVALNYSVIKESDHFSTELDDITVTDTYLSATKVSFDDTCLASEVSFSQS
ATPase family AAA domain-containing protein 5 (Homo sapiens), sequence (Q96QE3 whole entry, looked up, the tested form may be a part): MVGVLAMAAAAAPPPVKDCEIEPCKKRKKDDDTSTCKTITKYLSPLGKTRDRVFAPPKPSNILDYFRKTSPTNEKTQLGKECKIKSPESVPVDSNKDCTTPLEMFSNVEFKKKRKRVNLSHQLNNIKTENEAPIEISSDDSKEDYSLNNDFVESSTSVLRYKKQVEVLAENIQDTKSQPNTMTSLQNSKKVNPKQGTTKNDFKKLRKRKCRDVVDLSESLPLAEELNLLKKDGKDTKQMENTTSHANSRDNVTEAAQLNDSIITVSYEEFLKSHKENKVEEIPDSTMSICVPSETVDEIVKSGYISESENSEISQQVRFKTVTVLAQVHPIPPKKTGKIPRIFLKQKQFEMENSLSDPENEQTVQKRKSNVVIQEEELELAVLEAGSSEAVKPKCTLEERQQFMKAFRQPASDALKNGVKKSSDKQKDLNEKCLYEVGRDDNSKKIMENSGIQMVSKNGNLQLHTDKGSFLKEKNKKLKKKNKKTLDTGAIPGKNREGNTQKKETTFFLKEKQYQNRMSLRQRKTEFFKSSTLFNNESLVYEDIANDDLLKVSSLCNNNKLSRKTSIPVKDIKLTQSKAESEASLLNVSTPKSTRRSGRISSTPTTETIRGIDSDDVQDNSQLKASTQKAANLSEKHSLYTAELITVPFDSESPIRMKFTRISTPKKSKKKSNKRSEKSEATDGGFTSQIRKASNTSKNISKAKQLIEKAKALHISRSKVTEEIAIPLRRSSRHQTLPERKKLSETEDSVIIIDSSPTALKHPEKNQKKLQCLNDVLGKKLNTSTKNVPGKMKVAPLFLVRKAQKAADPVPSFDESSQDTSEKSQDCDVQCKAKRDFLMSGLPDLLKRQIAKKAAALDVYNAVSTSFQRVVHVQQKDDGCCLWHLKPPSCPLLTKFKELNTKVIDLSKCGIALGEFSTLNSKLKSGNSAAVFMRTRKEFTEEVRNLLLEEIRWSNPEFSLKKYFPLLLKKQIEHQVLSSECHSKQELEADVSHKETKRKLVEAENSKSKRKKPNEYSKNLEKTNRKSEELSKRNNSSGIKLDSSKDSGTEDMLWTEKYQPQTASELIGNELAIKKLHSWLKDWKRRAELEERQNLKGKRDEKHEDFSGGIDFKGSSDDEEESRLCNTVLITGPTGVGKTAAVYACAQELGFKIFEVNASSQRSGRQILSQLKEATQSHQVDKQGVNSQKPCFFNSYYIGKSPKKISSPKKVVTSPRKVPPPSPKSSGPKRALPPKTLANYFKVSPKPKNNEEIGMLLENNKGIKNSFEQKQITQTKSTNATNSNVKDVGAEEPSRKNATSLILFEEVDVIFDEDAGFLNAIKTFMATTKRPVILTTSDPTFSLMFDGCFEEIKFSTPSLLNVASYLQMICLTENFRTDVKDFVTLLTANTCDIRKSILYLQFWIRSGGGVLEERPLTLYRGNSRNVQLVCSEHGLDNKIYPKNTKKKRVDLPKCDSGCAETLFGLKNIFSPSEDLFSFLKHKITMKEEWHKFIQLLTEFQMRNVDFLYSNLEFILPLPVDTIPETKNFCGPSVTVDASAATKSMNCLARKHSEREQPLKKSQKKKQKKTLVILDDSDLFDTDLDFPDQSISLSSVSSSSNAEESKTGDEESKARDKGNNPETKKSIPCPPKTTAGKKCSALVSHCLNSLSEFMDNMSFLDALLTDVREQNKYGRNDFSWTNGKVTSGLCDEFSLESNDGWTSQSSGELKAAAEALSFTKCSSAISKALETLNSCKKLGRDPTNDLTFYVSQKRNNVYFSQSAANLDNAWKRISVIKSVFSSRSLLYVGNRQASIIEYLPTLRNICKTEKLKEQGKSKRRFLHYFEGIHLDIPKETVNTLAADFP
Chromobox protein homolog 1 (Homo sapiens), sequence (P83916 whole entry, looked up): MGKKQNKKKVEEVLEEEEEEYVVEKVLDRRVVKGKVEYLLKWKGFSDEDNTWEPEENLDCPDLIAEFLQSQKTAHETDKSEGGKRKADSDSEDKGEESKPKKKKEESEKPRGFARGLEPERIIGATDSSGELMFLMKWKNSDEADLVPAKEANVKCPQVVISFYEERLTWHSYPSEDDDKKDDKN

O=c1[nH]c2cc(C(F)(F)F)ccc2n1-c1cc(C(F)(F)F)ccc1O
inactive: Potency [1] | Potency [2] | outcome [3] | outcome [4] | outcome [5] | Potency [6] | Potency [7] | Potency [8] | activation [9] 1.88% | Potency [10] | outcome [11] | Potency [12] | Potency [13]
-2.14%: viability change [10]

CCCCCCCCCCCCCCCC(=O)OC(CC(=O)O)C[N+](C)(C)C (configuration not stated)
active: Potency [15] 10 µM | Potency [16] 5.62 µM
-1.76%: viability change [10]
inactive: Potency [1] | Potency [2] | Potency [14] | outcome [3] | outcome [5] | Potency [6] | Potency [7] | Potency [8] | activation [9] 1.06% | Potency [10] | outcome [11] | Potency [12]

CN1CCN(c2cc3c(nn2)Oc2ccccc2N3C)CC1
inactive: outcome [17]

CC1CN(S(=O)(=O)c2cccc3cnccc23)CCN1 (configuration not stated)
1.98%: viability change [10]
inactive: Potency [1] | Potency [2] | outcome [3] | outcome [4] | outcome [5] | Potency [15] | Potency [6] | Potency [16] | Potency [7] | activation [9] 1.06% | Potency [10] | outcome [11] | Potency [12] | Potency [13]
active: Potency [8] 20.6 µM

CCCCCCCCCCCC(=O)[O][Sn]([CH2]CCC)([CH2]CCC)[O]C(=O)CCCCCCCCCCC
inactive: outcome [17]

CN(C)c1ccc(/C=C2\C(=O)Nc3ccccc32)cc1
active: Potency [2] 28.2 µM and 10.6 µM | Potency [14] 28.2 µM | Potency [7] 1.83 µM
inactive: Potency [1] | outcome [3] | outcome [4] | outcome [5] | Potency [15] | Potency [6] | activation [9] -8.75% | outcome [11] | Potency [12] | Potency [13]

Cc1ccc(O)c(-n2nc3ccccc3n2)c1
inactive: outcome [17]

CO/N=C(\C(=O)N[C@@H]1C(=O)N2C(C(=O)O)=C(COC(C)=O)CS[C@H]12)c1csc(N)n1
inactive: Potency [1] | outcome [3] | Potency [15] | Potency [6] | Potency [16] | Potency [7] | Potency [8] | Potency [10] | outcome [11]
-5.9%: viability change [10]
active: Potency [14] 50.1 µM

CC[C@@H](C)[C@H]1O[C@]2(CC[C@@H]1C)C[C@@H]1C[C@@H](C/C=C(\C)[C@@H](O[C@H]3C[C@H](OC)[C@@H](O[C@H]4C[C@H](OC)[C@@H](O)[C@H](C)O4)[C@H](C)O3)[C@@H](C)/C=C/C=C3\CO[C@@H]4[C@H](O)C(C)=C[C@@H](C(=O)O1)[C@]34O)O2
inactive: outcome [5] | Potency [12]

CO/N=C(\C(=O)N[C@@H]1C(=O)N2C(C(=O)O)=C(COC(C)=O)CS[C@H]12)c1csc(N)n1 (stereo in doubt)
inactive: outcome [4] | outcome [5] | activation [9] 0.688% | Potency [12] | Potency [13]
active: Potency [2] 56.2 µM | Potency [18] 7.94 µM

NC[C@H]1O[C@@H](n2cnc3c(N)ncnc32)[C@H](O)[C@@H]1O
inactive: Potency [1] | Potency [14] | outcome [3] | Potency [15] | Potency [6] | Potency [16] | Potency [7] | Potency [8] | Potency [10] | outcome [11]
9.27%: viability change [10]
